Screening results as filed in PubChem.
Tau fluor counter: counter-screen for tau fibril formation inhibitors | Potency, µM (top dose mostly 57.7 µM), for the others: at the top dose activity change, negative = decrease | tau K18 P301L Alexa594 fluorescence, heparin fibrillization | 280,000 tested, 0.93% active; further: nearly all actives have a fitted effect of over 55% in size
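Human K18 P301L tau (15 uM unlabeled plus 0.24 uM Alexa 594-labeled, final) in 100 mM sodium acetate pH 7 was mixed with compound and 20 uM heparin and incubated 6 hr at 37 C.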
TRb-SRC2 inh: disrupts binding of human TR beta to SRC2 | 280,000 tested, 0.065% active | P10828 | AID 1469 | TRbeta-SRC2 peptide binding, fluorescence polarization; receptor liganded with 1 µM T3 | Potency, µM (series often up to 106 µM), without a hit: at the highest dose activity change, negative = inhibition, hits mostly inhibitors;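 further: plate controls were bound peptide for no effect and peptide without receptor for full effect; nearly all actives have a fitted effect of over 50% in size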
Target sequence (P10828 whole entry, looked up): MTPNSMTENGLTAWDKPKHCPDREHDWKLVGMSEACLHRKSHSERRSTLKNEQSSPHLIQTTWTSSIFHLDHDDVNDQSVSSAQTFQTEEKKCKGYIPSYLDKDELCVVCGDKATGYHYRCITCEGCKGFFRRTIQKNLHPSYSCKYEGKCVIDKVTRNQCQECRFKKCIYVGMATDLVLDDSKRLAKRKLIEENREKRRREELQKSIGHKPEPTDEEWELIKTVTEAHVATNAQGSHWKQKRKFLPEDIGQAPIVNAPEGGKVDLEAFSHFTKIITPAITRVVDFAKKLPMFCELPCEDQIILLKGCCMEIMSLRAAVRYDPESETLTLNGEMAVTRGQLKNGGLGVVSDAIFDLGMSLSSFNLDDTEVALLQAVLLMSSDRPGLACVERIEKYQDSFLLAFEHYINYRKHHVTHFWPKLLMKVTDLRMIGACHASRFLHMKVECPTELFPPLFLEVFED
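Fluorescence polarization of 20 nM Texas Red SRC2 peptide (20-aa NR interaction domain) bound to 0.6 uM human TRb ligand-binding domain, with 1 uM T3, after 5 hr at ambient temperature; inhibition seen as decreased polarization.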
Tau FP inhib: tau fibrillization inhibition (FP). Potency, µM (series often up to 57.7 µM), inactives show at the top dose activity, negative = inhibition, actives largely listed as inhibitors. 280,000 tested, 0.39% active. K18 P301L tau heparin fibrillization, Alexa594 FP, 6 h; further: nearly all actives have a fitted effect of over 55% in size
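Steps: dispense K18 P301L tau (15 uM plus 0.24 uM Alexa 594 tracer, final) in pH 7 sodium acetate; add compound; add heparin (20 uM final); incubate 6 hr, 37 C; add ThT (30 uM final); after 1 hr ambient, read FP.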
TR SRC2 fluor cs: alters Texas Red total fluorescence, flagging assay interference | TRb/SRC2 Texas Red total fluorescence interference | Potency, µM (series often up to 106 µM), without a hit: at the highest dose fluorescence change, negative = quenching | 280,000 tested, 0.29% active | AID 1479; active means well fitted curve in either direction with a large enough effect; inconclusive means small, poorly fitted or top-dose-only effect
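Human TRβ ligand-binding domain (0.6 uM) and Texas Red SRC2 peptide (20 nM) in Tris buffer with 1 uM T3 and 5% DMSO were incubated with pinned compound for 5 hr at ambient temperature. Total fluorescence was computed as S + 2P (555/632 nm).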
Tau ThT inhib: inhibitors of human tau fibril formation, thioflavin T binding. recombinant tau K18 P301L, heparin-induced fibrillization, ThT fluorescence. Potency, µM (top dose mostly 57.4 µM), for the others: at the top dose activity, negative = inhibition, actives largely listed as inhibitors. 270,000 tested, 2.1% active. AID 1460; further: nearly all actives have a fitted effect of over 55% in size
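Using a mix of unlabeled (15 uM) and Alexa 594-labeled (0.24 uM) tau K18 P301L, heparin-triggered fibrillization over 6 hr at 37 C was scored by ThT fluorescence.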
KDM4E inh: blocks human JMJD2E demethylase activity; Potency, µM (top dose mostly 57.1 µM), for inactives: at the top dose activity change, negative = inhibition, usual class: inhibitors; B2RXH2; JMJD2E catalytic domain, FDH-coupled NADH fluorescence (FDH is formaldehyde dehydrogenase); 230,000 tested, 1.6% active; active means well fitted inhibition curve with a large enough effect, not every such curve was filed as active; inconclusive means small, poorly fitted or top-dose-only effect, or another doubt; inactive means no such curve, though single readings can be large or run the other way;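 further: 0% = wells with enzyme and -100% = buffer wells without enzyme; nearly all actives have a fitted effect of over 50% in size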
* = called active by the depositor; [ ] = remark or other dose. Only some compounds are listed: those with a hit (about 3.5% of all), similar ones and a draw of the others. Unless noted, the call rests on the fitted dose curve; in most records, active means well fitted curve in the direction sought with a large enough effect; inconclusive means small, poorly fitted or top-dose-only effect, or another doubt; inactive means no such curve, though single readings can be large; an effect the other way counts as inactive or inconclusive. Unless noted, on the % scale 0 is the no-effect control and ±100 the full control effect; potency means the concentration at half of the fitted maximal effect.

For Cc1ncc(CO)c(/C=N/NC(=S)Nc2ccc(Cl)c(Cl)c2)c1O the results were Tau fluor counter 25µM*[quencher], TRb-SRC2 inh 3%, Tau FP inhib -3%, TR SRC2 fluor cs -2%, Tau ThT inhib inconclusive and KDM4E inh inconclusive.
For CCOC(=O)c1c(C)n(C)c2cc([N+](=O)[O-])c(O)c([N+](=O)[O-])c12 the results were Tau fluor counter -22%, TRb-SRC2 inh -2%, Tau FP inhib -7%, TR SRC2 fluor cs -1%, Tau ThT inhib 8.9µM* and KDM4E inh 1%.
CC(C)CN1CCN(Cc2cccc3ncccc23)CC1CCO (configuration not stated) was read as Tau fluor counter -11%, TRb-SRC2 inh -2%, Tau FP inhib -1%, TR SRC2 fluor cs -5%, Tau ThT inhib -8% and KDM4E inh -9%.
For COc1cc(/C=N/Nc2nc3ccccc3s2)ccc1OC(=O)c1ccccc1F the results were Tau fluor counter 7.1µM*[quencher], TRb-SRC2 inh -1%, Tau FP inhib 12%, TR SRC2 fluor cs 8%, Tau ThT inhib inconclusive and KDM4E inh -1%.
Screening CCC(/C=C1\Sc2ccc(OC)cc2N1CCO)=C\c1sc2ccc(OC)cc2[n+]1CCO returned Tau fluor counter 0.4µM*[fluorescent], TRb-SRC2 inh inconclusive, Tau FP inhib -13%, TR SRC2 fluor cs 50µM*[fluorescent], Tau ThT inhib 1.1µM* and KDM4E inh 2%.
Screening Cc1ccc(NNC(=S)Nc2ccc(C(C)C)cc2)c(C)c1 returned Tau fluor counter inconclusive, TRb-SRC2 inh 6%, Tau FP inhib -8%, TR SRC2 fluor cs 6%, Tau ThT inhib 14µM* and KDM4E inh -30%.
CC1(C)C(=O)C2(CCCCC2)C(=O)OC1C(=O)c1ccccc1 (configuration not stated) was read as Tau fluor counter -1%, TRb-SRC2 inh -1%, Tau FP inhib -2%, TR SRC2 fluor cs 0%, Tau ThT inhib 12% and KDM4E inh -1%.
COC(=O)c1ccc([C@@H]2Nc3c(OC)ccc(C)c3[C@@H]3C=CC[C@@H]32)cc1 was read as Tau fluor counter inconclusive, TRb-SRC2 inh 10%, Tau FP inhib inconclusive, TR SRC2 fluor cs -3% and Tau ThT inhib 13µM*.
Screening Nc1[nH]n2c(=O)cc(-c3ccccc3)nc2c1N=Nc1ccc(S(N)(=O)=O)cc1 returned Tau fluor counter inconclusive, TRb-SRC2 inh 10%, Tau FP inhib 3%, TR SRC2 fluor cs inconclusive, Tau ThT inhib 2.2µM* and KDM4E inh -17%.
For CCOc1ccc(NC(=O)CSc2nc(-c3ccc(F)cc3)cc(C(F)(F)F)c2C#N)cc1 the results were Tau fluor counter 1%, TRb-SRC2 inh -5%, Tau FP inhib inconclusive, TR SRC2 fluor cs 4% and Tau ThT inhib 3%.
Screening CCOC(=O)c1cc(=O)cc(C(=O)OCC)o1 returned Tau fluor counter 5%, TRb-SRC2 inh -4%, Tau FP inhib -1%, TR SRC2 fluor cs -2%, Tau ThT inhib -3% and KDM4E inh 8%.
Screening Cc1cc(C(=O)NNC(=S)NC(=O)/C=C/c2ccccc2Cl)n[nH]1 returned Tau fluor counter -20%, TRb-SRC2 inh -7%, Tau FP inhib 12%, TR SRC2 fluor cs -8%, Tau ThT inhib inconclusive and KDM4E inh 7.9µM*.
Screening Cc1nc2c(o1)CCc1ccccc1C2N1CCN(C)CC1 (configuration not stated) returned Tau fluor counter -1%, TRb-SRC2 inh 4%, Tau FP inhib 0%, TR SRC2 fluor cs -11%, Tau ThT inhib -6% and KDM4E inh -5%.
`COc1cc(/C=N/NC(=Nc2ccc(C)cc2)c2nc3ccccc3s2)ccc1O` gave Tau fluor counter 11µM*[quencher], TRb-SRC2 inh -3%, Tau FP inhib 16%, TR SRC2 fluor cs 0%, Tau ThT inhib inconclusive and KDM4E inh -18%.
